The values below come from PubChem BioAssay (NCATS).

Assay [1] concerns the target Calcium and integrin-binding protein 1 (Homo sapiens) (UniProt Q99828). Kind of assay: Primary qHTS for Identification of Calcium Integrin Binding Protein 1 (CIB1) Competitor (AID 1508620).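 Further: GST tagged CIB1 binding a fluorescein labelled alphaIIb integrin peptide tracer; top concentration of the series differs between compounds.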 The essentials:
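CIB1-GST (1 uM final) and compound incubated 15 min at room temperature before adding FITC-alphaIIb peptide tracer (100 nM final). Competition for binding read by fluorescence polarization (ex 480, em 540) after another 15 min at room temperature.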
(In general: qHTS replaces the single test concentration by a dilution series.)

A short description of assay [2]: Primary qHTS for small molecule stabilizers of the endoplasmic reticulum resident proteome: Secreted ER Calcium Modulated Protein (SERCaMP) assay (AID 1508630). The essentials: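 The SH-SY5Y reporter protocol was run at 3 concentrations up to 38.3 uM (primary) or 11 concentrations (follow-up): 16 h compound, 100 nM thapsigargin for 4 h, then extracellular luciferase luminescence.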

Assay [3] deals with Cytochrome P450 2D6 (Homo sapiens) (UniProt P10635). Put plainly: Cytochrome P450 family 2 subfamily D member 6 (CYP2D6) small molecule antagonists: luciferase biochemical (cell-free) qHTS assay (AID 1645840; active means well fitted curve in the direction sought with a large enough effect in the repeat runs; an effect the other way counts as inactive or inconclusive; further: nearly all actives have a fitted effect of over 55% in size; further: potency means the concentration at half of the fitted maximal effect). The essentials: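 P450-Glo CYP2D6 system: proluciferin substrate converted by enzyme to luciferin, read by luminescence proportional to activity. Enzyme-substrate mix with compound 10 min at room temperature, then NADPH regeneration 1 h before detection reagent.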

Assay [4] has as its target Cytochrome P450 2C9 (Homo sapiens) (UniProt P11712). Kind of assay: Cytochrome P450 family 2 subfamily C member 9 (CYP2C9) small molecule antagonists: luciferase biochemical (cell-free) qHTS assay (AID 1645842; active means well fitted curve in the direction sought with a large enough effect in the repeat runs; an effect the other way counts as inactive or inconclusive; further: potency means the concentration at half of the fitted maximal effect; nearly all actives have a fitted effect of over 55% in size). The essentials:
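P450-Glo CYP2C9 system: proluciferin substrate with enzyme in mix containing 0.4% BSA, 10 min at room temperature, then NADPH regeneration solution added and incubated 1 h at 37C. Detection reagent stopped reaction; luminescence read after 20 min as RLU.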

Assay [5] can be described thus: Primary qHTS for inhibitors of nuclear receptor binding SET domain protein 2 (NSD2) in an isogenic RCH-ACV NSD2 p.E1099K mutant (9B) (AID 1645876). Further: nearly all actives have a fitted effect of over 70% in size. Further: potency means the concentration at half of the fitted maximal effect.
A short description of assay [6]: Primary qHTS for inhibitors of nuclear receptor binding SET domain protein 2 (NSD2) in an RCH-ACV wild type WT cells (2C) (AID 1645877). Further: nearly all actives have a fitted effect of over 70% in size. Further: potency means the concentration at half of the fitted maximal effect.

“And” between values parts separate entries of the source, which are not always exact repeats. Identical values can stand only once. Results filed as inconclusive are left out. The source made the active and inactive calls. Unless noted, the call rests on the fitted dose curve; in most records, active means well fitted curve in the direction sought with a large enough effect; inconclusive means small, poorly fitted or top-dose-only effect, or another doubt; inactive means no such curve, though single readings can be large; an effect the other way counts as inactive or inconclusive.

Chain of Calcium and integrin-binding protein 1 (Homo sapiens) (Q99828 whole entry, looked up): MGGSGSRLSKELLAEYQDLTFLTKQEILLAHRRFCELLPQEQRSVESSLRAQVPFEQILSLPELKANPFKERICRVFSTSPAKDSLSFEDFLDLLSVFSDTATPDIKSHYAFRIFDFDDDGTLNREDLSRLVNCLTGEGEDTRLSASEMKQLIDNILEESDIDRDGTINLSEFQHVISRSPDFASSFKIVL
Chain of Cytochrome P450 2D6 (Homo sapiens) (P10635 whole entry, looked up): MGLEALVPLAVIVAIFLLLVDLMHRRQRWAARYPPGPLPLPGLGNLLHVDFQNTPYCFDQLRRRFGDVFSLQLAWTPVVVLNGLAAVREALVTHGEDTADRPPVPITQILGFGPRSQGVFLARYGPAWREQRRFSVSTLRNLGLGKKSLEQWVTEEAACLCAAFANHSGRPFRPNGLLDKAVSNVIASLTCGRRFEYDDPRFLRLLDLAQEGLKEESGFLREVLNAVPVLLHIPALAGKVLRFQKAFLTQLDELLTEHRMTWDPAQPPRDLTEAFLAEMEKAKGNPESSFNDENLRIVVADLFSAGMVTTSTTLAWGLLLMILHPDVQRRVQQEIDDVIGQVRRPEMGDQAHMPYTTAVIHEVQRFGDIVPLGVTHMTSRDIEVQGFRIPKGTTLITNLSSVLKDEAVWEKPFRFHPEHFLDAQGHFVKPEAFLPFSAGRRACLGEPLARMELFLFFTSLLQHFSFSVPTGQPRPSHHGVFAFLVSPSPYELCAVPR
Chain of Cytochrome P450 2C9 (Homo sapiens) (P11712 whole entry, looked up): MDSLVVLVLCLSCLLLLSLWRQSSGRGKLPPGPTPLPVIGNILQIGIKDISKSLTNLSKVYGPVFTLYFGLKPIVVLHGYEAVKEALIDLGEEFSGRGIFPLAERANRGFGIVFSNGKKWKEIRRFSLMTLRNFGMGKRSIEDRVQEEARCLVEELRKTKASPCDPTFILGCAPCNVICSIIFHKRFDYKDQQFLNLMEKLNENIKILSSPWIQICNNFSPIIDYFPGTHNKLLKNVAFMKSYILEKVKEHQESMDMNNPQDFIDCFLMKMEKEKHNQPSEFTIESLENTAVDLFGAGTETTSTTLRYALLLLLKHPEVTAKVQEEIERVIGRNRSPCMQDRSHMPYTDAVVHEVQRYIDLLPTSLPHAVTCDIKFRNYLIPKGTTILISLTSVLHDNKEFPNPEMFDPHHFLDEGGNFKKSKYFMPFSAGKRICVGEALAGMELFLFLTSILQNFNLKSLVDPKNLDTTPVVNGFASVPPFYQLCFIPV

As for `CCNC(=O)[C@H]1O[C@@H](n2cnc3c(N)nc(NCCc4ccc(CCC(=O)O)cc4)nc32)[C@H](O)[C@H]1O`, the Potency result in assay [1] and in assay [2] was “inactive” each time.
`NC(N)=Nc1nc(CSCCC(N)=NS(N)(=O)=O)cs1`: the Potency result in assay [1] and in assay [2] was “inactive” in each case.
For the compound `CCCCN(CCCC)CC(O)c1cc(Cl)cc2c1-c1ccc(Cl)cc1C2=Cc1ccc(Cl)cc1` (configuration not stated), the Potency entry in assay [1] and in assay [2] was “inactive” each time.
Turning to `C[C@]12C=CC(=O)C=C1CC[C@@H]1[C@@H]2[C@@H](O)C[C@@]2(C)[C@@H]1CC[C@]2(O)C(=O)CO`, the Potency entry in assay [1] and in assay [2] was “inactive” each time.
On to `CO[C@H]1/C=C\O[C@@]2(C)Oc3c(C)c(O)c4c(O)c(c(C=NN5CCN(C6CCCC6)CC5)c(O)c4c3C2=O)NC(=O)C(C)=CC=C[C@H](C)[C@H](O)[C@@H](C)[C@@H](O)[C@@H](C)[C@H](OC(C)=O)[C@H]1C`, for which the Potency result in assay [1] and in assay [2] was “inactive” each time.
As to `O=S(=O)(NCCNCC=Cc1ccc(Br)cc1)c1cccc2cnccc12`, the Potency result in assay [1] and in assay [2] was “inactive” throughout.
As for `COc1ccc2c(c1)CC[C@H]1[C@@H]2CC[C@]2(C)[C@@H](NCCCCCCN3C(=O)C=CC3=O)CC[C@H]12`, the Potency result in assay [1] and in assay [2] was “inactive” in each case.
As to `O=C(O)C1=CO[C@@H](O[C@@H]2O[C@H](CO)[C@H](O)[C@H](O)[C@H]2O)[C@@H]2C(CO)=CC[C@H]12`, the Potency result in assay [1] and in assay [2] was “inactive” throughout.
On to `Oc1ccc(C=Cc2cc(O)cc(O)c2)cc1`, for which the Potency entry in assay [1] and in assay [2] was “inactive” throughout.
Consider `COc1c(C)c2c(c(O)c1CC=C(C)CCC(=O)OCCN1CCOCC1)C(=O)OC2`, for which the Potency result in assay [1] and in assay [2] was “inactive” in each case.
Consider `CCC=CC[C@H]1C(=O)CC[C@@H]1CC(=O)OC`, for which the Potency result in assay [1] and in assay [2] was “inactive” each time.
Consider `O=c1[nH]c(=O)n([C@H]2C[C@@H](O)[C@@H](CO)O2)cc1C(F)(F)F`, for which the Potency entry in assay [1] and in assay [2] was “inactive” each time.
As for `CCCCCCOC(=O)N=C(N)c1ccc(NCc2nc3cc(C(=O)N(CCC(=O)OCC)c4ccccn4)ccc3n2C)cc1`, the Potency entry in assay [1] and in assay [2] was “inactive” in each case.
For `CC[C@]1(O)C[C@H]2CN(CCC3=c4ccccc4=N[C]3[C@@](C(=O)OC)(c3cc4c(cc3OC)N(C)[C@H]3[C@@](O)(C(N)=O)[C@H](O)[C@]5(CC)C=CCN6CC[C@]43[C@@H]65)C2)C1`, the Potency result in assay [1] and in assay [2] was “inactive” each time.
On to `O=C(O)c1ccc(O)c2ncc(N3CCOCC3)cc12`, for which the Potency result in assay [1] and in assay [2] was “inactive” each time.
Regarding `FC(F)(F)c1ccc(C=Cc2nc(COc3ccc(CCCCn4ccnn4)cc3)co2)cc1`, the Potency entry in assay [1] and in assay [2] was “inactive” throughout.
Take `O=C(c1ccc(C=Cc2n[nH]c3ccccc23)cc1)N1CCNCC1`: the Potency result in assay [1] and in assay [2] was “inactive” each time.
`CC[C@H](NC(=O)[C@H](C)NC)C(=O)N1C[C@@H](O)C[C@H]1Cc1c(-c2[nH]c3cc(F)ccc3c2C[C@H]2C[C@H](O)CN2C(=O)[C@H](CC)NC(=O)[C@H](C)NC)[nH]c2cc(F)ccc12`: the Potency result in assay [1] and in assay [2] was “inactive” each time.
`CCC(=O)OCC(=O)[C@@]1(OC(=O)CC)[C@@H](C)C[C@@H]2[C@H]3CCC4=CC(=O)C=C[C@]4(C)[C@@]3(F)[C@@H](O)C[C@@]21C`: the Potency entry in assay [1] and in assay [2] was “inactive” in each case.
In the case of `CCCCCOC(=O)Nc1nc(=O)n([C@@H]2O[C@H](C)[C@@H](O)C2O)cc1F` (some centres not stated), the Potency entry in assay [1] and in assay [2] was “inactive” throughout.
For the compound `C[C@@]1(c2cc(-c3cncnc3)c(F)cc2F)CCSC(N)=N1`, the Potency entry in assay [1], in assay [2], in assay [5] and in assay [6] was “inactive” each time. Further, the values for the Potency in assay [3] and in assay [4] were 6.74 µM (active) and 16.9 µM (active), respectively.
In the case of `Cc1cc(C(C)Nc2ccccc2)c2nc(N3CCOCC3)cc(=O)n2c1` (configuration not stated), the Potency entry in assay [1], in assay [2] and in assay [3] was “inactive” in each case. Also, the Potency was 1.07 µM (active) in assay [4]; 2.3 µM (active) and 2.63 µM (active) in assay [5]; 2.3 µM (active) and 2.63 µM (active) in assay [6].
